Data published in the supplement of paper PMC12024424.
Where a name gives a salt, the structure may show the parent alone.

These compounds were tested on Staphylococcus aureus Sa2 (MRSA, cystic fibrosis isolate) (assay: growth reduction vs untreated control (OD550); higher = stronger antibacterial activity). Details: 0.1 mM; 24 h.
Protocol: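 Single-dose screen of the MedChem Express Drug Repurposing Library (0.1 mM, 1% DMSO) against planktonic MRSA S. aureus Sa2 (CF isolate) in TSB in 96-well plates, 37 °C aerobic, 24 h. Assays were run in triplicate and repeated twice.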
Compound `COc1cccc2c1C(=O)c1c(O)c3c(c(O)c1C2=O)C[C@@](O)(C(=O)CO)C[C@@H]3O[C@H]1C[C@H](N)[C@@H](O)[C@H](C)O1` [Epirubicin (hydrochloride)] has a growth reduction of 95%.
`Cc1ccc([C@@H]2O[C@H](CO)[C@@H](O)[C@H](O)[C@H]2O)cc1Cc1ccc(-c2ccc(F)cc2)s1` [Canagliflozin] was tested, and the growth reduction was 100%.
Compound `CCOc1cc2ncc(C#N)c(Nc3ccc(F)c(Cl)c3)c2cc1NC(=O)/C=C/CN(C)C` [Pelitinib] has a growth reduction of 90.6%.
Compound `N[C@@H](Cc1cc(I)c(Oc2cc(I)c(O)c(I)c2)c(I)c1)C(=O)O` [L-Thyroxine (sodium salt pentahydrate)] has a growth reduction of 100%.
`CCc1nc(-c2cccc(C)c2)c(-c2ccnc(NC(=O)c3ccccc3)c2)s1` gave a growth reduction of 100%.
For `O/N=c1\cc(-c2cc3sccc3cn2)oc2ccc(CCCN3CCOCC3)cc12` [Foliglurax (monohydrochloride)], the growth reduction was 100%.
In the case of `O=C(O)CCCc1cc2cc(Cl)ccc2n1S(=O)(=O)c1ccc2ncsc2c1` [Lanifibranor], the growth reduction is reported as 99.1%.
`CC/C(=C(\c1ccccc1)c1ccc(OCCN(C)C)cc1)c1ccccc1` [Tamoxifen] gave a growth reduction of 100%.
With `Clc1ccc(C(Cn2ccnc2)OCc2c(Cl)cccc2Cl)c(Cl)c1` (configuration not stated) [Isoconazole (nitrate)] the growth reduction was 100%.
`Cn1c(O)c(C2=c3ccccc3=NC2=O)c2ccccc21` [Meisoindigo] showed a growth reduction of 100%.
`COC(=O)C1=C(C)NC(C)=C(C(=O)OC(C)C)C1c1cccc2nonc12` (configuration not stated) [Isradipine] gave a growth reduction of 100%.
With `Clc1ccc(CSC(Cn2ccnc2)c2ccc(Cl)cc2Cl)cc1` (configuration not stated) [Sulconazole (mononitrate)] the growth reduction was 100%.
Compound `Clc1ccc(CCC(Cn2ccnc2)Sc2c(Cl)cccc2Cl)cc1` (configuration not stated) [Butoconazole (nitrate)] has a growth reduction of 100%.
`CC(C)(C)NCC(O)COc1ccccc1C1CCCC1` (single isomer, unassigned; (+)) [(+)-Penbutolol] showed a growth reduction of 91%.
In the case of `C#C[C@]1(O)CC[C@H]2[C@@H]3CCc4cc(OC5CCCC5)ccc4[C@H]3CC[C@@]21C` [Quinestrol], the growth reduction is reported as 100%.
`CC1=CC(=O)c2ccccc2C1=O` [Menadione] gave a growth reduction of 96.7%.
Compound `Cc1cc(C2CCCCC2)n(O)c(=O)c1` [Ciclopirox] has a growth reduction of 99.3%.
Compound `CCOc1cc(CC(=O)N[C@@H](CC(C)C)c2ccccc2N2CCCCC2)ccc1C(=O)O` [Repaglinide] has a growth reduction of 96.9%.
For `CC(=O)[C@]1(O)Cc2c(O)c3c(c(O)c2[C@@H](O[C@H]2C[C@H](N)[C@H](O)[C@H](C)O2)C1)C(=O)c1ccccc1C3=O` [Idarubicin (hydrochloride)], the growth reduction was 98.1%.
`CC(=O)c1cc2c(o1)C(=O)c1ccccc1C2=O` [Napabucasin] gave a growth reduction of 100%.
Work on `COc1cc(C)c2c(Oc3cccc(C(F)(F)F)c3)c(OC)cc(NC(C)CCCN)c2n1` (configuration not stated) [Tafenoquine (Succinate)] yielded a growth reduction of 100%.
`CC(C)(O)c1ccccc1CC[C@@H](SCC1(CC(=O)O)CC1)c1cccc(/C=C/c2ccc3ccc(Cl)cc3n2)c1` [Montelukast (sodium)] gave a growth reduction of 100%.
`CN(CCCCCCCCCCN(C)C(=O)Oc1cccc([N+](C)(C)C)c1)C(=O)Oc1cccc([N+](C)(C)C)c1` [Demecarium Bromide] was tested, and the growth reduction was 100%.
Compound `NC(=O)c1cccc2cn(-c3ccc([C@@H]4CCCNC4)cc3)nc12` [Niraparib (tosylate)] has a growth reduction of 99.5%.
`Cc1cc(-c2nc(CN3CCNCC3)no2)cc2c1C(=O)N(Cc1ccc(OC(F)(F)F)cc1)C2` was tested, and the growth reduction was 100%.
`NC1=NCC2c3ccccc3Cc3ccccc3N12` (configuration not stated) [Epinastine] showed a growth reduction of 100%.
`O=c1[nH]cnc2c1cnn2[C@@H]1O[C@H](CO)[C@@H](O)[C@H]1O` [Allopurinol riboside] was tested, and the growth reduction was 99.9%.
`CCc1cc(-c2noc(-c3cc(OC)nc(C4CCCC4)c3)n2)cc(C)c1OC[C@@H](O)CO` [Cenerimod] gave a growth reduction of 100%.
For `COc1cc(/C=C/c2ccc(O)cc2)cc(OC)c1` [Pterostilbene], the growth reduction was 99.9%.
In the case of `Clc1ccc(CSC(Cn2ccnc2)c2ccc(Cl)cc2Cl)cc1` (configuration not stated) [Sulconazole (nitrate)], the growth reduction is reported as 93.4%.
Work on `COCC[n+]1c2c(n(Cc3cnccn3)c1C)C(=O)c1ccccc1C2=O` [Sepantronium (bromide)] yielded a growth reduction of 100%.
Compound `CNC(=O)c1cc(Oc2ccc(NC(=O)Nc3ccc(Cl)c(C(F)(F)F)c3)c(F)c2)ccn1` [Regorafenib (monohydrate)] has a growth reduction of 100%.
With `Cc1cc(C2CCCCC2)n(O)c(=O)c1` [Ciclopirox (olamine)] the growth reduction was 99.3%.
Compound `OCc1cc([C@@H](O)CNCCCCCCOCCOCc2c(Cl)cccc2Cl)ccc1O` [Vilanterol] has a growth reduction of 99.9%.
In the case of `COc1cc2ncnc(Nc3ccc(F)c(Cl)c3)c2cc1NC(=O)/C=C/CN1CCCCC1` [Dacomitinib], the growth reduction is reported as 100%.
`CC(C)OC(=O)CCC/C=C\C[C@@H]1[C@@H](/C=C/[C@@H](O)COc2cccc(C(F)(F)F)c2)[C@H](O)C[C@@H]1O` [Travoprost] was tested, and the growth reduction was 100%.
`Cc1cccc(Nc2ccccc2C(=O)O)c1C` [Mefenamic acid] showed a growth reduction of 97.3%.
